Source: PubChem
CYP2C9 inh – blockers of cytochrome P450 2C9 activity – biochemical, luminescence, ADME assay, primary screen | CYP2C9 Supersomes, luciferin-H conversion | inhibition, % at 5 µM | P11712 | actives 20% (n = 96,000);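 active = blocking of liver enzyme CYP2C9 beyond about 50% at 5 µM, limit read from the data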
CYP2C19 act – human CYP2C19 activators, primary screen, biochemical, luminescence; Cytochrome P450 2C19 (Homo sapiens), P33261; recombinant CYP2C19, luciferin-H EGE luminescence; stronger effect = higher value; 0 = fully inhibited enzyme, 1 = untreated enzyme; activation factor at 5 µM; 96,000 tested, under 10 active;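 active = activation factor of at least 2 at 5 µM in the primary screen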;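 note: 0 = wells with 2.5 mM tranylcypromine and 1 = vehicle-only wells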
Target sequence (P33261 whole entry, looked up): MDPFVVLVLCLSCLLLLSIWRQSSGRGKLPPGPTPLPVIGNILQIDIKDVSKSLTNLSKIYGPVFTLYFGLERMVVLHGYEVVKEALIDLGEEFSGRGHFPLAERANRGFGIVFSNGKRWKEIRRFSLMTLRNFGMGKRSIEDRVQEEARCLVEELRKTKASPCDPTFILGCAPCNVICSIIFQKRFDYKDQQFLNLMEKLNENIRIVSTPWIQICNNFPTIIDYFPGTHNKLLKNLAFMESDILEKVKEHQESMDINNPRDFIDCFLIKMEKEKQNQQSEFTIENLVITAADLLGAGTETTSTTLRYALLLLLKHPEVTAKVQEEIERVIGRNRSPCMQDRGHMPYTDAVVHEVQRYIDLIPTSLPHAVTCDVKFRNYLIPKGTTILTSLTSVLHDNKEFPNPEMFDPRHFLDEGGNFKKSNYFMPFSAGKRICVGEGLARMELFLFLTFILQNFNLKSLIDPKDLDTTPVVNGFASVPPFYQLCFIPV
Cav3 T inh – Cav3.2 calcium influx blockers – cell-based, Fluo-4 calcium fluorescence, FDSS, MLSMR library, primary screen; Cav3.2-expressing cells; stronger effect = lower value; B-score at 10 µM; actives 4% (n = 100,000);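 active = single-dose well whose peak fluorescence ratio is a statistical outlier from its plate by either plate-standardised score or position-corrected B-score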
CYP2C19 inhib – blockers of cytochrome P450 2C19 activity – biochemical, luminescence, ADME assay, primary screen. P33261. CYP2C19 Supersomes, luciferin-H EGE luminescence, 30 min. inhibition, % at 5 µM. actives 21% (n = 96,000). AID 778, 2007;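 active = CYP2C19 inhibition above a set limit at 5 µM in the primary screen, cut at about 50% in these data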;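 note: plate controls were negative control wells for no effect and 2.5 mM tranylcypromine positive control for full effect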
CYP2C9 act – human CYP2C9 activators, primary screen, biochemical, luminescence | Cytochrome P450 2C9 (Homo sapiens), P11712 | recombinant CYP2C9, luciferin-H conversion; stronger effect = higher value; factor 1 = untreated enzyme, 0 = blocked | activation factor at 5 µM | actives 1.4% (n = 96,000) | AID 1024, 2008;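 active = activation factor of 2 or more for CYP2C9 at a 5 µM dose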;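 note: 0 = sulfaphenazole-blocked wells and 1 = vehicle-only wells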
* hit, by the source's call; . = no result shown. Compounds with a hit are over-represented: about 27% of the library has one in this group of screens.

SMILES	CYP2C9 inh	CYP2C19 act	Cav3 T inh	CYP2C19 inhib	CYP2C9 act
O=C(CSc1nnc(Cn2nnc3ccccc32)o1)N(Cc1ccc(F)cc1)c1ccccc1	59.0*	0.7	-2.26	31.7	0.4
Cc1noc(C)c1CSc1ccc2ccccc2n1	.	.	-0.124	.	.
CCN1CCN(C(=O)Nc2cccc3ccccc23)CC1	-7.8	1	1.29	4.7	1.1
O=C(NC1CCCC1)c1sc(=S)n2c1[nH]c(=O)c1ccccc12	93.0*	0.7	-2.86	28.1	0.1
CCc1nnc(N/N=C/c2c(Cl)cccc2Cl)n1N	-10.9	0.4	0.117	63.3*	1.1
Cc1nn(C)cc1CNC(=O)c1cnn2c1NC(c1ccc(Br)cc1)CC2C(F)(F)F (centres undefined)	20.0	0.9	-0.847	9.0	0.8
CCC1CCc2c(sc3nc(SCC(=O)NCc4ccco4)n(-c4ccccc4)c(=O)c23)C1 (centres undefined)	.	.	-1.3	.	.
CCCOc1cccc(CN2CCCCC2c2cccnc2)c1 (centres undefined)	83.2*	0.1	-0.151	91.6*	0.2
CN1CC(=O)N(CCOc2ccccc2)C1=O	-2.5	1	0.678	3.0	1
CCOC(=O)c1cc2cc3ccccc3cc2[nH]1	.	.	-0.163	.	.
CSc1nc2nc3c(c(=O)n2[nH]1)CCCC3	11.4	1.1	0.0794	-7.2	0.9
O=C(NCc1cccs1)c1cc2ccccc2o1	18.4	0.4	-1.78	56.3*	0.8
COC(=O)C1=C(N)Oc2cc(C)n(CCN3CCOCC3)c(=O)c2C1c1cccnc1 (centres undefined)	30.3	0.3	0.667	71.2*	0.7
CCn1c(SCC(=O)Nc2cc(C)on2)nnc1-c1ccco1	33.0	0.5	-0.158	53.3*	0.7
CC(=O)Nc1ccc(-c2nnc(SCC(=O)NCc3ccco3)n2C)cc1	-6.7	1.2	0.554	-17.3	1.1
O=S(=O)(c1ccc2ccccc2c1)N1CCCOC1	-253.8	0.5	-0.707	49.0	3.5*
Cc1cc(Oc2ccc(C#N)cc2)nc(N2CCOCC2)n1	38.5	0.8	-0.0564	16.8	0.6
O=C(CCCC1=NS(=O)(=O)c2ccccc2N1)N1CCN(c2ccccc2)CC1	23.6	0.9	0.6	9.2	0.8
Fc1ccccc1NC(=S)NCCc1ccccc1	27.1	0.2	-0.73	79.6*	0.7
CCOc1ccc(-n2c(SCC)nc3c(c2=O)SCC3)cc1	-5.0	1.1	0.391	-9.0	1.1
COCCN1C(=O)N[C@@H](c2cccc(C(F)(F)F)c2)[C@H](C(C)=O)[C@H]1C	.	.	1.01	.	.
COc1cc2c(cc1OC)CN(Cc1cccs1)CC2	18.1	0.3	.	65.7*	0.8
Cc1cc(C)n(Cc2ccc(C(=O)NCCC3=CCCCC3)o2)n1	18.1	0.6	0.889	41.4	0.8
Cn1c(COc2ccc(Cl)cc2)nnc1SCc1ncc(-c2ccccc2)o1	-49.1	0.6	-9.89*	44.8	1.5
Cc1ccc(S(=O)(=O)NC(CC(=O)NC2CCCC2)c2ccco2)cc1 (centres undefined)	32.8	0.4	0.0989	58.2*	0.7
SMILES	CYP2C9 inh	CYP2C19 act	Cav3 T inh	CYP2C19 inhib	CYP2C9 act
Cn1c(CN2CCCC2)nc2cc(NS(=O)(=O)c3ccc(Cl)cc3)ccc21	1.8	0.8	0.79	20.4	1
O=c1c(F)cn(C2CCCO2)c(=O)n1Cc1c(Cl)cccc1Cl (centres undefined)	32.8	0.3	1.36	66.1*	0.7
S=C(NCc1cccnc1)Nc1cccc(Cl)c1	66.1*	0.3	-1.07	72.9*	0.3
Cc1ccc(-n2c(O)c(/C=N/n3cnnc3)c3ccccc3c2=O)cc1	90.7*	0.9	-0.177	7.7	0.1
COc1ccccc1CNC(=O)C(=O)NCC1OCCN1S(=O)(=O)c1ccc2c(c1)OCCO2 (centres undefined)	.	.	0.473	.	.
Cc1cc(NC(=O)CCC(=O)N(CCc2ccccc2)C(C(=O)NC2CCCC2)c2ccco2)no1 (centres undefined)	33.2	0.6	-3.66*	37.6	0.7
CC(=O)N1CCN(c2cc(N3CCc4ccccc4C3)c(F)cc2[N+](=O)[O-])CC1	54.3*	0.6	1.04	37.3	0.5
Cc1nc(SCC(=O)NCc2ccco2)[nH]c(=O)c1C	-7.5	1.2	-0.821	-17.0	1.1
